Holding throughout (test): PBM binding z-score (relative to random genomic background probes); higher = stronger binding; sequences stand for … in GC…GCGATTGACAGCGTAGAATGAAGG
Assay [1] relates to FXR:RXRa (NR concentration 270 nM, RXRa partner concentration 90 nM). The essentials: (§1)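 Probes were double-stranded and carried 34-nt variable regions with direct-repeat seeds, single-nucleotide variants, half-site ablations and random human genomic background sequences, printed on custom Agilent 4×180K protein-binding microarrays. Arrays were incubated 1 h with ligand-free nuclear receptor dimers in PBS pH 7.4, 2% milk, 0.02% Triton X-100, 1 mM DTT, 0.2 mg/mL BSA and 0.4 mg/ml salmon testes DNA. Antibodies against each partner (one per run) detected binding, and scanned fluorescence was regression-normalized. Binding z-scores use the random background probes as reference.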

The subject of assay [2] is LXRa:RXRa (NR concentration 270 nM, RXRa partner concentration 90 nM). The essentials:
as §1

Assay [3] deals with LXRa homodimer (NR concentration 270 nM). The essentials:
as §1

The subject of assay [4] is LXRb:RXRa (NR concentration 270 nM, RXRa partner concentration 90 nM). The essentials: as §1
The test system of assay [5] is LXRb homodimer (NR concentration 270 nM). The essentials:
as §1

The subject of assay [6] is PPARa:RXRa (NR concentration 270 nM, RXRa partner concentration 90 nM). The essentials:
as §1

The test system of assay [7] is PPARg:RXRa (NR concentration 180 nM, RXRa partner concentration 90 nM). The essentials:
as §1

For assay [8], the system named is PPARg:RXRa 270nM:90nM, anti-RXR (NR concentration 270 nM, RXRa partner concentration 90 nM). The essentials: as §1
Assay [9] concerns PPARg:RXRa 30nM:10nM, anti-RXR (NR concentration 30 nM, RXRa partner concentration 10 nM). The essentials: as §1
For assay [10], the system named is PPARg:RXRa 90nM:30nM, anti-RXR (NR concentration 90 nM, RXRa partner concentration 30 nM). The essentials:
as §1

Assay [11] concerns PPARg:RXRa DBDmut IVT, anti-RXR (DBD mutation: RXRa K156A/R161A, NR concentration 270 nM, RXRa partner concentration 90 nM). The essentials:
as §1

Assay [12] deals with PPARg:RXRa IVT, anti-PPARg (NR concentration 270 nM, RXRa partner concentration 90 nM). The essentials: as §1
Assay [13] relates to PPARg DBDmut:RXRa IVT, anti-PPARg (DBD mutation: PPARg1 K132A/R137A, NR concentration 270 nM, RXRa partner concentration 90 nM). The essentials:
as §1

Assay [14] relates to PPARg DBDmut IVT, anti-PPARg (DBD mutation: PPARg1 K132A/R137A, NR concentration 270 nM). The essentials: as §1
For assay [15], the system named is PPARg homodimer (NR concentration 180 nM). The essentials:
as §1

In assay [16] the test system is PXR:RXRa (NR concentration 270 nM, RXRa partner concentration 90 nM). The essentials:
as §1

Assay [17] has as its system PXR homodimer (NR concentration 270 nM). The essentials:
as §1

Assay [18] relates to RARa:RXR (NR concentration 270 nM, RXRa partner concentration 90 nM). The essentials: as §1
Assay [19] deals with RARa homodimer (NR concentration 270 nM). The essentials: as §1
For assay [20], the system named is RARb:RXRa (NR concentration 270 nM, RXRa partner concentration 90 nM). The essentials: as §1

The text below walks through data of the supplement of paper PMC6555819.

Take TCTAGTTGGTCAAAGGTCACACAATCGAAATGCG: the PBM binding z-score was 5.53 in assay [1]; 5.9 in assay [2]; 3.73 in [3]; 5.66 in assay [4]; 2.13 in assay [5]; 6.6 in assay [6]. Besides, the PBM binding z-score in assay [7] was found to be 11.8; in assay [8] it was 9.87; in assay [9], 11.7; in [10], 11.4; in [11], 3.58; in assay [12] it was 6.28. Besides, the PBM binding z-score was 1.49 in [13]; 2.13 in assay [14]; 4.36 in assay [15]; 5.97 in assay [16]; 2.1 in assay [17]; 7.76 in assay [18]. Also, the figures for the PBM binding z-score in [19] and in [20] were 3.91 and 5.16, respectively.
As to TCATATAGGTAAAGGTGAAAGTTGAACGATATGA, the PBM binding z-score was 1.54 in assay [1]; 1.75 in assay [2]; 0.158 in assay [3]; 1.89 in assay [4]; -0.399 in assay [5]; 4.3 in assay [6]. Moreover, the PBM binding z-score in assay [7] was 5.92; in assay [8] it was 5.66; in assay [9] it was 5.22; in [10], 5.99; in [11], 4; in assay [12], 4.73. For the same sequence, the PBM binding z-score in [13] stood at 1.52; in assay [14], 1.41; in assay [15], 1.62; in assay [16], 2.3; in assay [17], 0.333; in assay [18], 3.46. The PBM binding z-score in [19] was determined as 0.78; in assay [20] it was 2.25.
In the case of CGTCCACGGTCAATGCTAGGTCAGTGAAAGCATT, the PBM binding z-score in [1] is 0.638; in [2], 1.1; in [3] it was 0.946; in [4], 0.337; in assay [5], -0.956; in assay [6] it was 0.778. For the same sequence, the PBM binding z-score in assay [7] was -0.0965; in assay [8], 0.186; in [9] it was -0.646; in assay [10], -0.669; in [11], 0.573; in assay [12], 1.02. The PBM binding z-score is -0.899 in assay [13]; -1.45 in [14]; 0.415 in [15]; 0.201 in assay [16]; -0.388 in assay [17]; 1.17 in assay [18]. Also, the PBM binding z-score in assay [19] was -0.504; in assay [20] it was 3.16.
In the case of CCAGACAGATGAAAGGTAACTCAGTCTGGTACGC, the PBM binding z-score was -0.273 in assay [1]; 0.0444 in assay [2]; -0.381 in assay [3]; 0.156 in assay [4]; -0.167 in [5]; 0.579 in assay [6]. Besides, the PBM binding z-score in assay [7] was 0.879; in assay [8], 1.21; in [9], 0.636; in assay [10], 0.829; in assay [11], -0.108; in assay [12] it was -0.154. For the same sequence, the PBM binding z-score is -0.0341 in assay [13]; -0.512 in [14]; 0.444 in assay [15]; 0.0908 in assay [16]; 0.0132 in assay [17]; 0.186 in assay [18]. The PBM binding z-score in [19] worked out at 0.861; in assay [20], 0.167.
In the case of TCTTGTAGAACAATAGAGGTTAAGAAAGTGCGCT, the PBM binding z-score in assay [1] was 0.656; in [2], 2.99; in assay [3], 0.526; in assay [4], 1.58; in [5] it was -0.26; in assay [6] it was 1.92. Also, the PBM binding z-score in [7] stood at 0.287; in assay [8], 1.7; in assay [9], 2.64; in [10], 2.2; in assay [11], 1.83; in [12], 1.45. Also, the PBM binding z-score in [13] is 0.641; in assay [14] it was 0.472; in assay [15], -0.0635; in assay [16] it was 3.16; in assay [17], 0.538; in [18], 1.69. Besides, the values for the PBM binding z-score in assay [19] and in [20] were 0.27 and 0.777, respectively.
Regarding CCTAGTTGGTCCAGGTCACACACGCTATAGGTAC, the PBM binding z-score worked out at 1.93 in [1]; 2.22 in assay [2]; 1.52 in [3]; 2.41 in assay [4]; 0.771 in [5]; 2.58 in [6]. The PBM binding z-score was 1.47 in assay [7]; 1.46 in [8]; 0.532 in assay [9]; 1.01 in assay [10]; 1.21 in assay [11]; 2.28 in [12]. For the same sequence, the PBM binding z-score is 0.272 in [13]; 0.266 in assay [14]; 2.22 in [15]; 2.34 in assay [16]; 1.6 in assay [17]; 2.66 in assay [18]. For the same sequence, the PBM binding z-score in assay [19] stood at 1.7; in [20], 2.59.
With ATCTCTAGGTAAAGATTGTTCAGTGAATGCAAAT, the PBM binding z-score in [1] came to 0.226; in assay [2] it was 0.124; in assay [3], 0.091; in assay [4] it was 0.234; in [5], 0.621; in assay [6] it was 0.0998. The PBM binding z-score in [7] amounted to 0.137; in assay [8], 0.495; in assay [9], 0.342; in assay [10] it was 0.381; in assay [11], 2.3; in assay [12], 1.85. Moreover, the PBM binding z-score in assay [13] was found to be 0.903; in assay [14], 0.841; in assay [15] it was 0.219; in [16], 0.132; in assay [17] it was 0.182; in assay [18], 0.436. In addition, the PBM binding z-score in assay [19] is 1.35; in assay [20], 0.105.
